The panel holds about 83,000 compounds, 20% with a hit somewhere; the sample as a whole holds those more often.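 Plates (96-well) were seeded with cells, treated with compound at one concentration, and incubated for 48 hours before percent growth was determined.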 A number with no mark means an inactive call. Calls of active or inactive are those of the source. The calls were made as follows: active = growth percent below 10; inactive = the rest.
Assays:
Test in all cases: NCI-60 one-dose screen, 48 h (100 = growth as untreated, 0 = no growth, -100 = all killed)
[1] = system: NCI-H23 lung; conditions: 10 µM
[2] = system: HOP-92 NSCLC; conditions: 10 µM
[3] = system: K-562 leukemia; conditions: 10 µM
[4] = system: RXF 393 renal; conditions: 10 µM
[5] = system: SNB-19 CNS; conditions: 10 µM
[6] = system: SK-MEL-28 melanoma; conditions: 10 µM
[7] = system: UO-31 renal; conditions: 10 µM
[8] = system: MOLT-4 leukemia; conditions: 10 µM
[9] = system: SR leukemia; conditions: 10 µM
[10] = system: T-47D breast; conditions: 10 µM
[11] = system: MDA-MB-468 breast; conditions: 10 µM unless noted
[12] = system: MDA-MB-231 breast; conditions: 10 µM
[13] = system: HCT-15 colon; conditions: 10 µM
[14] = system: LOX IMVI melanoma; conditions: 10 µM
[15] = system: OVCAR-8 ovarian; conditions: 10 µM
[16] = system: SK-OV-3 ovarian; conditions: 10 µM
[17] = system: HS 578T breast; conditions: 10 µM
[18] = system: SW-620 colon; conditions: 10 µM
[19] = system: CAKI-1 renal; conditions: 10 µM
[20] = system: M14 melanoma; conditions: 10 µM

CCC[Se]C(=O)c1ccc(C(=O)[Se]CCC)s1
growth [1]: -49.2% (active) | growth [2]: -57.8% (active) | growth [3]: 7.32% (active) | growth [4]: -41.3% (active) | growth [5]: -86.5% (active) | growth [6]: -62.9% (active) | growth [7]: -55.5% (active) | growth [8]: 7.32% (active) | growth [9]: 18.5% | growth [10]: 30% | growth [11]: -80.6% (active)

CN(C)CCc1cn(C2CCC2)c2cccc(O)c12
growth [3]: 1.37% (active) | growth [12]: 76% | growth [4]: 53.2% | growth [13]: 62.2% | growth [5]: 87% | growth [14]: 50.4% | growth [8]: 57.2% | growth [9]: 52.8% | growth [15]: 96.6% | growth [16]: 92.9% | growth [17]: 47.7% | growth [18]: 23% | growth [11]: 44.6%

O=C(/C=C/c1ccc(F)cc1)c1nc2ccccc2n1Cc1ccc(F)cc1
growth [1]: 14.6% | growth [2]: 22.9% | growth [3]: 1.64% (active) | growth [4]: -67.6% (active) | growth [13]: -61% (active) | growth [5]: 13.8% | growth [7]: -33.6% (active) | growth [19]: 43.9% | growth [8]: 1.05% (active) | growth [9]: 1.79% (active) | growth [11]: -15.7% (active)

CC(C)N=C([Se])NC(=O)c1cccs1
growth [1]: -33.4% (active) | growth [2]: 88.3% | growth [3]: 71% | growth [4]: 21.6% | growth [13]: 34.9% | growth [5]: 4.61% (active) | growth [19]: 31.1% | growth [8]: 15.4% | growth [9]: 2.39% (active) | growth [10]: 79.4% | growth [11]: 64.4%

CC(C)N=C([Se])NC(=O)c1ccccc1
growth [2]: -34.3% (active) | growth [3]: 15.9% | growth [12]: -48.6% (active) | growth [4]: -83.7% (active) | growth [20]: -65.2% (active) | growth [13]: 1.65% (active) | growth [5]: 11.4% | growth [14]: -37.3% (active) | growth [6]: -43.9% (active) | growth [19]: -80.7% (active) | growth [8]: 2.86% (active) | growth [9]: -9.62% (active) | growth [17]: -2.5% (active) | growth [18]: -20.9% (active) | growth [11]: -46% (active)

O=C(/C=C/c1ccccc1)c1nc2ccccc2n1Cc1ccc(F)cc1
growth [1]: -45.9% (active) | growth [2]: -28.4% (active) | growth [3]: -8.55% (active) | growth [4]: -89.3% (active) | growth [13]: -70.1% (active) | growth [5]: -47.9% (active) | growth [7]: -78.5% (active) | growth [19]: 31.2% | growth [8]: -4.66% (active) | growth [9]: -16.4% (active) | growth [15]: 4.71% (active) | growth [16]: 64.9% | growth [11]: -90.3% (active)

O=C(/C=C/c1ccc(Cl)cc1Cl)c1nc2ccccc2n1Cc1ccc(F)cc1
growth [1]: 47.8% | growth [2]: 36.6% | growth [3]: 14.5% | growth [4]: 32.4% | growth [13]: 11.8% | growth [6]: 74% | growth [8]: 4.16% (active) | growth [9]: -1.72% (active) | growth [16]: 103% | growth [10]: 27.2% | growth [11]: 12.3%

CC(=O)Oc1ccccc1C(=O)NC([Se])=NC1CCCCC1
growth [1]: -0.217% (active) | growth [2]: 32% | growth [3]: 61.8% | growth [4]: -68.3% (active) | growth [5]: 12.3% | growth [6]: -14.7% (active) | growth [7]: -87.7% (active) | growth [8]: 29.4% | growth [9]: 41.4% | growth [10]: -9.49% (active) | growth [11]: -4.29% (active)

COc1cc(OC)c(S(=O)(=O)N(CCCl)CCCl)cc1C(=O)/C=C/c1ccc(C)cc1
growth [2]: 70.5% | growth [3]: 70.9% | growth [12]: 35% | growth [4]: -17.9% (active) | growth [20]: 86.4% | growth [14]: -24% (active) | growth [6]: 102% | growth [8]: 82.4% | growth [9]: 53.6% | growth [17]: 56.8% | growth [10]: 88% | growth [18]: 82.8% | growth [11]: 68.6%

O=C(/C=C/c1ccco1)c1nc2ccccc2n1Cc1ccc(F)cc1
growth [1]: 65.2% | growth [2]: 40.2% | growth [3]: 20.7% | growth [4]: 33.3% | growth [5]: 77.7% | growth [19]: 57.6% | growth [8]: 6.46% (active) | growth [9]: 23.6% | growth [15]: 70.1% | growth [10]: 18% | growth [11]: 24%

CC1=C(CCC=O)C2=C(C)C3(CC3)[C@@](C)(O)C(=O)C2=C1
growth [1]: -86% (active) | growth [2]: -64.3% (active) | growth [12]: -99.2% (active) | growth [4]: -95.3% (active) | growth [13]: -71.1% (active) | growth [14]: -94.8% (active) | growth [19]: -100% (active) | growth [15]: -73.4% (active) | growth [17]: -8.94% (active) | growth [10]: -41.3% (active) | growth [18]: -74.9% (active) | growth [11]: -86.5% (active)

O=C(/C=C/c1cccc(Br)c1)c1nc2ccccc2n1Cc1ccc(Br)cc1
growth [1]: -50.7% (active) | growth [2]: -48.8% (active) | growth [3]: -2.19% (active) | growth [4]: -81.2% (active) | growth [5]: -67% (active) | growth [19]: 16.6% | growth [8]: -6.66% (active) | growth [9]: -12.4% (active) | growth [15]: -8.23% (active) | growth [16]: 65.4% | growth [11]: -58.5% (active)
